Experimental data from the supplement of paper PMC11732987, “Enantioselective OTUD7B fragment discovery through chemoproteomics screening and high-throughput optimisation” (Communications Chemistry, 2025).

Key:
Test in all cases: log2 ratio of Biotin-Ahx-Ub-VS probe labelling (fragment/DMSO); higher = less target engagement (more negative = stronger competition), active = hit call of the paper (q ≤ 0.05, log2 ratio ≤ -1)
Conditions in all cases: compound concentration: 200 uM; treatment time: 3 h
ALG13 = molecular target: T1, ALG13 (UniProt Q9NP73)
T1 sequence (whole entry): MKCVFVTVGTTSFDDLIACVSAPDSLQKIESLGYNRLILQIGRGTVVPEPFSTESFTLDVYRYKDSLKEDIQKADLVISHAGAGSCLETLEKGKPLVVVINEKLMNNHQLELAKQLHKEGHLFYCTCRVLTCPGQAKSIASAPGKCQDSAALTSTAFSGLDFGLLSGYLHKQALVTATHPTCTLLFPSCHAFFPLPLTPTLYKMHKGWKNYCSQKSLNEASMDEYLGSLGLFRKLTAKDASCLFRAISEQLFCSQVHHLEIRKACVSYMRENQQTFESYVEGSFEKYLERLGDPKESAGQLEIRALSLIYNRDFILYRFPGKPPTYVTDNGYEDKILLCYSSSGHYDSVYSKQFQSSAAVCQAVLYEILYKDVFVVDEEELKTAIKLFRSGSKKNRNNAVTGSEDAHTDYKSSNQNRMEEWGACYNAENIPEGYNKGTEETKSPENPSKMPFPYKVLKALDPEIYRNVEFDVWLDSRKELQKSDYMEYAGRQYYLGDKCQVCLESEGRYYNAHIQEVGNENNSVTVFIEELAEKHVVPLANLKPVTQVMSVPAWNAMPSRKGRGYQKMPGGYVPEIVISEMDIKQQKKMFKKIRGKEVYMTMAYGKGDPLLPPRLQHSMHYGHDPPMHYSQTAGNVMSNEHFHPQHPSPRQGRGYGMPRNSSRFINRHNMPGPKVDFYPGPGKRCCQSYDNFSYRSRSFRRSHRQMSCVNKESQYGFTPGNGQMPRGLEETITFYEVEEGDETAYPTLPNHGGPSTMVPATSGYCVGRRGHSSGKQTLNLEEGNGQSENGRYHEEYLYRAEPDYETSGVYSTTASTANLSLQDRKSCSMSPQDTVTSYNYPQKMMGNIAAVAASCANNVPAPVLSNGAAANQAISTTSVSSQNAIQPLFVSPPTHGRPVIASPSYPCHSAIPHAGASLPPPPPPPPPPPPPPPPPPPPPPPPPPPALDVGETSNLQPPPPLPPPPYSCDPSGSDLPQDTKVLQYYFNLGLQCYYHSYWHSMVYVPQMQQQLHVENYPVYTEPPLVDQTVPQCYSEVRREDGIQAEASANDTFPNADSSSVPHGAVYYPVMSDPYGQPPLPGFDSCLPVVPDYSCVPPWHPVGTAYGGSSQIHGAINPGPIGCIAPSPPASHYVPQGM
Summary of the method: (§1)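 Fragment (200 µM) or vehicle was incubated for 3 h with triplicate HEK293T lysate samples of 495 µg, which were then treated with Biotin-Ahx-Ub-VS at 0.5 µM final for 1 h. Labelled DUBs were enriched on NeutrAvidin, digested with LysC and trypsin, and analysed by diaPASEF LC-MS/MS. Values are average log2 fragment/vehicle ratios from an unpaired t-test on global-median-normalised Spectronaut label-free quantities, using proteins with ≥2 unique peptides.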

ATXN3 = ATXN3 (UniProt P54252)
Summary of the method: as §1

BAP1 = molecular target: T2, BAP1 (UniProt Q92560)
T2 sequence (whole entry): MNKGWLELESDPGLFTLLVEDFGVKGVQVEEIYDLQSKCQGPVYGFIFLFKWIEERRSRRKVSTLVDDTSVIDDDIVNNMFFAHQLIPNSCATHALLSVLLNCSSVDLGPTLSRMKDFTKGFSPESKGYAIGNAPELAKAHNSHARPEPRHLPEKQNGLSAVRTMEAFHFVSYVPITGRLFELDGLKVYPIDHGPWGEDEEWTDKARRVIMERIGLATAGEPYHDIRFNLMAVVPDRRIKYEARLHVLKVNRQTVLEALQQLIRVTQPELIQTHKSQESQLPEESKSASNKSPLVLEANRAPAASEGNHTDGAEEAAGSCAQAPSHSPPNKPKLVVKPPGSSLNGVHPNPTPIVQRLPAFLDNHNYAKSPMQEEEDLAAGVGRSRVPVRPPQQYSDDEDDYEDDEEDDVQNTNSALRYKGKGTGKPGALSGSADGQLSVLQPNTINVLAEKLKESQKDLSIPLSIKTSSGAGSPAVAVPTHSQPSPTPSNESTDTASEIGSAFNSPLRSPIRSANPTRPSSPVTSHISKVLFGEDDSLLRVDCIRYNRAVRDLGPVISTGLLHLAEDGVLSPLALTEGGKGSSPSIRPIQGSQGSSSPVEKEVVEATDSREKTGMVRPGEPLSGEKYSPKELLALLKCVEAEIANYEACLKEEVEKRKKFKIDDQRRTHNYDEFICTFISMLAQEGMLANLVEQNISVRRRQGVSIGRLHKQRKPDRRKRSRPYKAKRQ
Summary of the method: as §1

EIF3F = EIF3F (UniProt O00303)
Summary of the method: as §1

EIF3H = EIF3H (UniProt O15372)
Summary of the method: as §1

FAM105A = molecular target: T3, FAM105A (UniProt Q9NUU6)
T3 sequence (whole entry): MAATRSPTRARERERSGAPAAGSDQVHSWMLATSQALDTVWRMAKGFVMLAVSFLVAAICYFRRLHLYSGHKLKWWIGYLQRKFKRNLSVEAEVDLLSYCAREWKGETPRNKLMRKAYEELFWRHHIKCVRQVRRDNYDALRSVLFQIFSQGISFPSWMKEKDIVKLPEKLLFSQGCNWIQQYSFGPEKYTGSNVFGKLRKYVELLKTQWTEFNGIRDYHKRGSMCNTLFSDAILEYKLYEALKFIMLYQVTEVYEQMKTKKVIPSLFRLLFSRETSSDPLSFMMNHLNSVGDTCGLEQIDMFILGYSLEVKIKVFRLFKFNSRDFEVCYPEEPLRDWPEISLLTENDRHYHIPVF
Summary of the method: as §1

OTUB1 = OTUB1 (UniProt Q96FW1)
Summary of the method: as §1

OTUD4 = molecular target: T4, OTUD4 (UniProt Q01804)
T4 sequence (whole entry): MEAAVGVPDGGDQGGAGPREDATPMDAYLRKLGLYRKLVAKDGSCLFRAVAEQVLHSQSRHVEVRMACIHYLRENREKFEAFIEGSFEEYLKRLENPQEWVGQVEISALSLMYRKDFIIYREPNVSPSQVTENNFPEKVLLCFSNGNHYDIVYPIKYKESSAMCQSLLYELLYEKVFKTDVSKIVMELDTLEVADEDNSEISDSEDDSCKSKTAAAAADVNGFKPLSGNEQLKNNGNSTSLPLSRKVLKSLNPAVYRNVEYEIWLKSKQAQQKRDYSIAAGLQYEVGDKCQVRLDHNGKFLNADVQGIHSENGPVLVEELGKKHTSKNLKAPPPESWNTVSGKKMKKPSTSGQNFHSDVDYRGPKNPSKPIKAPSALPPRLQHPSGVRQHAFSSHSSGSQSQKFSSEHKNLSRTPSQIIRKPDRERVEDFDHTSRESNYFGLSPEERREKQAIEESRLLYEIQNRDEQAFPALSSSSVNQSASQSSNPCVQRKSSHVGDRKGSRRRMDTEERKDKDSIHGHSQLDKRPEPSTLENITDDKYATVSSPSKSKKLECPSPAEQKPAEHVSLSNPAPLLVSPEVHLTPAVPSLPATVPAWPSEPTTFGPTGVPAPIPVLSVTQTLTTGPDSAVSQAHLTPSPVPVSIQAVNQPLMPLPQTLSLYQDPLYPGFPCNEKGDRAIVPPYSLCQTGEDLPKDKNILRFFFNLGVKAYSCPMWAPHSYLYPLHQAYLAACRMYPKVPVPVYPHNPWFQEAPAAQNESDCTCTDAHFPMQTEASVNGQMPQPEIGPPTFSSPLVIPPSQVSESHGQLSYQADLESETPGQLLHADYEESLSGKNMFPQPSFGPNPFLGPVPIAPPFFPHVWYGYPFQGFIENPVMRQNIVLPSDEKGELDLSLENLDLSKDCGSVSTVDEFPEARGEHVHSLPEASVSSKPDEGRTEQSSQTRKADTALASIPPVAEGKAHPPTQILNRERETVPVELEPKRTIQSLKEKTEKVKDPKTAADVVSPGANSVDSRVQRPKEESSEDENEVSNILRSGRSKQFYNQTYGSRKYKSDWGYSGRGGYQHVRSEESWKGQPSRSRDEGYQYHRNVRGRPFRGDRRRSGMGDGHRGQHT
Summary of the method: as §1

OTUD5 = molecular target: T5, OTUD5 (UniProt Q96G74)
T5 sequence (whole entry): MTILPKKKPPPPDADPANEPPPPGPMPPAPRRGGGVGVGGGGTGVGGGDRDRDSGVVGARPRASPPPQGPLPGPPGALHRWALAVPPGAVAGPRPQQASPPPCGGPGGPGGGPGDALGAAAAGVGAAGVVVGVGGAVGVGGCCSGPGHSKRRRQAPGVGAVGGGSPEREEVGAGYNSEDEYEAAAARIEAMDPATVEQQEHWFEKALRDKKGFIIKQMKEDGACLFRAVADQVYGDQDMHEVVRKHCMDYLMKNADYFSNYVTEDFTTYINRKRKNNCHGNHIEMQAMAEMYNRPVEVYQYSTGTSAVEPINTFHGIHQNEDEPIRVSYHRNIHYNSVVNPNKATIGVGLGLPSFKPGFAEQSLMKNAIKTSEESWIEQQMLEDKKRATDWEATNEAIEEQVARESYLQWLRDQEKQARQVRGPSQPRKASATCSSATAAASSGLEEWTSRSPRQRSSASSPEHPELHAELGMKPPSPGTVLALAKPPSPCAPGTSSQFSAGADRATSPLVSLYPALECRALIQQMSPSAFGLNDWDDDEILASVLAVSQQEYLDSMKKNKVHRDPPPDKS
Summary of the method: as §1

Measured: log2 ratio of Biotin-Ahx-Ub-VS probe labelling

Sequence of EIF3H (O15372 whole entry): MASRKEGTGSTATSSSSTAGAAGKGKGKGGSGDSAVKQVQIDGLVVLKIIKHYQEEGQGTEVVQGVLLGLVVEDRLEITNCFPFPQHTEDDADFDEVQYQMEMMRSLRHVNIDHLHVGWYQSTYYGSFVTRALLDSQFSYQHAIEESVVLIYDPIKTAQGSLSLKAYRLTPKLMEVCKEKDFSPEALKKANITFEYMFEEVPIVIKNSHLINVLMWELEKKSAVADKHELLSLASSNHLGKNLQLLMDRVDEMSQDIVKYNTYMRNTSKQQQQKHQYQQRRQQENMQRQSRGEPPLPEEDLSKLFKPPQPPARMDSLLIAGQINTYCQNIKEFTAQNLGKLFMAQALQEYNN
Sequence of ATXN3 (P54252 whole entry): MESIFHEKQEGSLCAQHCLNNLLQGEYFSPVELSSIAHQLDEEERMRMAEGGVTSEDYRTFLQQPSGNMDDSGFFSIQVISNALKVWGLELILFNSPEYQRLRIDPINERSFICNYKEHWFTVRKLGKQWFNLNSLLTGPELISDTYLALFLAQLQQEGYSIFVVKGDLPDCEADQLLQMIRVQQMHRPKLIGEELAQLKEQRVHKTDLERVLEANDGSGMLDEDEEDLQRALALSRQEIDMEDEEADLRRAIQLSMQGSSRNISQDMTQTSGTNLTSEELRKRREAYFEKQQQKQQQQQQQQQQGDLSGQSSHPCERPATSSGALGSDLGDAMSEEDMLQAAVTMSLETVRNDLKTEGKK
Sequence of OTUB1 (Q96FW1 whole entry): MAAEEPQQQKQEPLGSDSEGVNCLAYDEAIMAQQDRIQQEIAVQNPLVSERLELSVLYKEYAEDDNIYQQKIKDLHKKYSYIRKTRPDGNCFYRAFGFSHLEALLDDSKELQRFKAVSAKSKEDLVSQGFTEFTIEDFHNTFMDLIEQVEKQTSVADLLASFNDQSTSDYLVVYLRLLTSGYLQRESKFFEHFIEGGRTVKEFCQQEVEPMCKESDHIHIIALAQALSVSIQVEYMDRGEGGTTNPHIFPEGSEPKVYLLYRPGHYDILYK
Sequence of EIF3F (O00303 whole entry): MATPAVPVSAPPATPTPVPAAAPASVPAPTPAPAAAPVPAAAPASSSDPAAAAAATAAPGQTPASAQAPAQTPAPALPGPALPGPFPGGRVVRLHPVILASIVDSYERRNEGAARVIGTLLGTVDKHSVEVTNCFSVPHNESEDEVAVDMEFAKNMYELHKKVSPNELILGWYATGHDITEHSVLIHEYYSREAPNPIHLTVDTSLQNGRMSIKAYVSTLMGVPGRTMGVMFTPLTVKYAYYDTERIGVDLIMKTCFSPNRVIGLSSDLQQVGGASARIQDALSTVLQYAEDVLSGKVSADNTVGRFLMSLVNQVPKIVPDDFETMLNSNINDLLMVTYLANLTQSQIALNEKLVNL

O=C(CCl)N1CCCCCC1c1ncon1 (centres undefined)
inactive: ALG13 0.0534 | ATXN3 -0.268 | BAP1 -0.409 | EIF3F 0.0211 | EIF3H 0.132 | FAM105A 0.156 | OTUB1 0.099 | OTUD4 -0.759 | OTUD5 -0.654
